The text below walks through data of article PMC7862700, “An all-to-all approach to the identification of sequence-specific readers for epigenetic DNA modifications on cytosine”.

What all share (experiment): DAPPL (digital affinity profiling via proximity ligation, sequencing); 10 mM Tris-HCl pH 7.5, 50 mM NaCl, 1 mM DTT, 4% glycerol, room temperature, 30 min; GST-TFs on glutathione beads, 16-mer random dsDNA library, 0.1% formaldehyde crosslink after washing; high values mean tight binding
Assay [1] addresses T1, FEV (Homo sapiens, UniProt Q99581 1-238).
T1 sequence: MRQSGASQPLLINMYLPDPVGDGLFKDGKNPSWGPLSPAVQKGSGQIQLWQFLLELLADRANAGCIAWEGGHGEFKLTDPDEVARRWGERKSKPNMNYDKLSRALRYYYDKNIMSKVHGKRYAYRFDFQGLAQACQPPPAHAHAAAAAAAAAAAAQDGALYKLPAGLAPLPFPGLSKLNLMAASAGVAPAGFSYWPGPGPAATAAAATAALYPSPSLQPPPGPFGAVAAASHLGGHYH
Particulars: protein: recombinant; tags: N-terminal GST; dsDNA, one strand shown. The essentials:
(§1)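 Yeast served to express human transcription factors as GST fusions, which were then captured on glutathione beads and labelled with DNA barcodes. Pooled with a tag-only sample, they were incubated with 200 nmole of a 16-mer random double-stranded DNA library for 30 min at room temperature in Tris/NaCl/DTT/glycerol buffer, washed, crosslinked with 0.1% formaldehyde, ligated by proximity, amplified by PCR and sequenced. Dividing each hexamer's read frequency for a factor by its frequency for the tag-only sample gives the binding signal.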

In assay [2] the target is ETV5 (Homo sapiens, UniProt P41161 1-510). Particulars: protein: recombinant; tags: N-terminal GST; dsDNA, one strand shown. The essentials:
as §1

The target of assay [3] is HSF1 (Homo sapiens, UniProt Q00613 1-529). As to conditions: protein: recombinant; tags: N-terminal GST; chain copies: 3; dsDNA, one strand shown. The essentials:
as §1

The target of assay [4] is T2, SPIC (Homo sapiens, UniProt Q8N5J4 1-248).
T2 sequence: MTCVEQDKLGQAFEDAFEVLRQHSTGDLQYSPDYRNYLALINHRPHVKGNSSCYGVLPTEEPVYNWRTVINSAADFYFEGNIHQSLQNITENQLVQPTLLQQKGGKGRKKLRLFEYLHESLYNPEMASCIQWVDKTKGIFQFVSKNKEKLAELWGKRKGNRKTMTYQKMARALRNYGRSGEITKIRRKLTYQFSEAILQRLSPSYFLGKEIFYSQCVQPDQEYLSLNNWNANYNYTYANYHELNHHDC
Particulars: protein: recombinant; tags: N-terminal GST; dsDNA, one strand shown. The essentials:
as §1

Assay [5] addresses ELF4 (Homo sapiens, UniProt Q99607 1-663). As to conditions: protein: recombinant; tags: N-terminal GST; dsDNA, one strand shown. Put shortly: as §1
Assay [6] concerns the target T3, ELK4 (Homo sapiens, UniProt P28324-2 1-405).
T3 sequence: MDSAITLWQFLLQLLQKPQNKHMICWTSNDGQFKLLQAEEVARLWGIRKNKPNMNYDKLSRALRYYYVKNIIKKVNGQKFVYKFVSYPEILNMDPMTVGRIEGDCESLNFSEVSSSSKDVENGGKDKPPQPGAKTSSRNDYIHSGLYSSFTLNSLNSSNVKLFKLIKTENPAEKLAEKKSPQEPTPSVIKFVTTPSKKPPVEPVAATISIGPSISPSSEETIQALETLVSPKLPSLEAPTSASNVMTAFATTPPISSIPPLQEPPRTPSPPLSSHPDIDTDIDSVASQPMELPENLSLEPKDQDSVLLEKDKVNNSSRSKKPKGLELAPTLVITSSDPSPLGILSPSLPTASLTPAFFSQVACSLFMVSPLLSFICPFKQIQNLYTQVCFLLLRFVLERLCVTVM
As to conditions: protein: recombinant; tags: N-terminal GST; dsDNA, one strand shown. Put shortly: as §1

Assay [7] deals with T4, ETV2 (Homo sapiens, UniProt O00321 1-342).
T4 sequence: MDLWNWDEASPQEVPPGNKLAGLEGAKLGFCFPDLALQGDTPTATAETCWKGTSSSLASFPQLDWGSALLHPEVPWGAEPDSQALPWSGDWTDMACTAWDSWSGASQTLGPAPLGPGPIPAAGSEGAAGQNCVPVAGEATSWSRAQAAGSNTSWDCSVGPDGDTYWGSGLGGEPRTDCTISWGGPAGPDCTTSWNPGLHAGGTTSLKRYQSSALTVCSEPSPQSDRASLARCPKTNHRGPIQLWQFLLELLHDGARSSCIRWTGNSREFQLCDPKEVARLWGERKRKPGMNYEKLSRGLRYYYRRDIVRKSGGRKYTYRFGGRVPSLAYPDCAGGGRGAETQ
As to conditions: protein: recombinant; tags: N-terminal GST; dsDNA, one strand shown. The essentials: as §1

For assay [8], the target named is T5, ELF3 (Homo sapiens, UniProt P78545 1-371).
T5 sequence: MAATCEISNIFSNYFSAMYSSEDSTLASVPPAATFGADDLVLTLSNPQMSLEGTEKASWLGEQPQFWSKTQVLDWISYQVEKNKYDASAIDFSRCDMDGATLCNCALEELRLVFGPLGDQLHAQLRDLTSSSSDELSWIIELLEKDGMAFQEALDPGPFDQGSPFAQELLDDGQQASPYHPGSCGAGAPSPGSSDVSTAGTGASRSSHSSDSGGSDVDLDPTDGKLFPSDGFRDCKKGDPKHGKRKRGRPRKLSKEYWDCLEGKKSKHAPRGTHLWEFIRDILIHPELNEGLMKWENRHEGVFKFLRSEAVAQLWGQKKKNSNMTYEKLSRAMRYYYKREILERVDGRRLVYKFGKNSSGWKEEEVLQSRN
As to conditions: protein: recombinant; tags: N-terminal GST; dsDNA, one strand shown. The essentials: as §1

In assay [9] the target is CRX (Homo sapiens, UniProt O43186 1-299). Particulars: protein: recombinant; tags: N-terminal GST; dsDNA, one strand shown. The essentials: as §1
In assay [10] the target is ETV1 (Homo sapiens, UniProt P50549 1-477). Particulars: protein: recombinant; tags: N-terminal GST; dsDNA, one strand shown. Put shortly: as §1
Sequence of ETV1 (P50549 whole entry): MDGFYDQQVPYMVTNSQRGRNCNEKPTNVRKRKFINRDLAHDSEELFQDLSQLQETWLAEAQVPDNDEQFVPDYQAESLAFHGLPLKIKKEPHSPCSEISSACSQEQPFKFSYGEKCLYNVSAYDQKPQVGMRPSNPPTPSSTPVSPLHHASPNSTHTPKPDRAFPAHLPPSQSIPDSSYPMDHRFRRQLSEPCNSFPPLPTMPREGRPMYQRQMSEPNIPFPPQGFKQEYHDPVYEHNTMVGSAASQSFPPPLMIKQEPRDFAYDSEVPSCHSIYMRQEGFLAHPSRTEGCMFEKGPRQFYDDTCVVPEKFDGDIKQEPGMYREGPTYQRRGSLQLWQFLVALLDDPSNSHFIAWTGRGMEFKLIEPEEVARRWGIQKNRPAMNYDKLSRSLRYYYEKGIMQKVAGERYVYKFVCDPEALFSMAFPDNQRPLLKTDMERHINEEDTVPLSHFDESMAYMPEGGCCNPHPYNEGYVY

Sequence of ELF4 (Q99607 whole entry): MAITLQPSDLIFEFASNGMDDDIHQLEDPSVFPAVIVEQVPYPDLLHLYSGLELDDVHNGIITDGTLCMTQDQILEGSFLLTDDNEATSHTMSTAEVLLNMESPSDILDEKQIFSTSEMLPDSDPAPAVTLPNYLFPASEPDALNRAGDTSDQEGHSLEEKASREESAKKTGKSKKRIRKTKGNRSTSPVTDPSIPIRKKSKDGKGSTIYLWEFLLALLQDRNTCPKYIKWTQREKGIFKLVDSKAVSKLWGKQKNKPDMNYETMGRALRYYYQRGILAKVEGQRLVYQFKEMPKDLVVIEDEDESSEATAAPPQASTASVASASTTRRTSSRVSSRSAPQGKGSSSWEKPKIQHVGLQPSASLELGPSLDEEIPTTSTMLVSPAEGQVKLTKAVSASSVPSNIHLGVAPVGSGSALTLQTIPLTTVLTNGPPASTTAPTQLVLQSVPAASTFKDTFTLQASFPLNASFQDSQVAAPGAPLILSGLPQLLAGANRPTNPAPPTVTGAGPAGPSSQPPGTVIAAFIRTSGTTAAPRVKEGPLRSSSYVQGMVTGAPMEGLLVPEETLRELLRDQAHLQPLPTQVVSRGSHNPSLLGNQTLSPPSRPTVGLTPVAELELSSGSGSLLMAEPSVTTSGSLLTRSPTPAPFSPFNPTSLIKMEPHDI
Sequence of HSF1 (Q00613 whole entry): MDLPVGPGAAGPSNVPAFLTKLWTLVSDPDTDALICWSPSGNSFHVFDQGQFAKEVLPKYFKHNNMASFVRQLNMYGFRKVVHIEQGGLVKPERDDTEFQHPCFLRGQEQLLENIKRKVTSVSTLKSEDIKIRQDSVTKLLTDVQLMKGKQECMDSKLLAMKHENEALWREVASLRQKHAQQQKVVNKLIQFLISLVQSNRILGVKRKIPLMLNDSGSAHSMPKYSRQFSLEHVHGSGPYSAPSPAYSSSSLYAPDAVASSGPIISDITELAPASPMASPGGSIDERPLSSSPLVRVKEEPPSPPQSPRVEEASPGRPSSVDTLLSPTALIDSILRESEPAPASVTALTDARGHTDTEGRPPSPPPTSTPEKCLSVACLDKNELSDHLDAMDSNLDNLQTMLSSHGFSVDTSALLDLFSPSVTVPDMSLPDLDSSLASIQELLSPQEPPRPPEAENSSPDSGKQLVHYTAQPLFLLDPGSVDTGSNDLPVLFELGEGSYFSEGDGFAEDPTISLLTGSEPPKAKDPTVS
Sequence of ETV5 (P41161 whole entry): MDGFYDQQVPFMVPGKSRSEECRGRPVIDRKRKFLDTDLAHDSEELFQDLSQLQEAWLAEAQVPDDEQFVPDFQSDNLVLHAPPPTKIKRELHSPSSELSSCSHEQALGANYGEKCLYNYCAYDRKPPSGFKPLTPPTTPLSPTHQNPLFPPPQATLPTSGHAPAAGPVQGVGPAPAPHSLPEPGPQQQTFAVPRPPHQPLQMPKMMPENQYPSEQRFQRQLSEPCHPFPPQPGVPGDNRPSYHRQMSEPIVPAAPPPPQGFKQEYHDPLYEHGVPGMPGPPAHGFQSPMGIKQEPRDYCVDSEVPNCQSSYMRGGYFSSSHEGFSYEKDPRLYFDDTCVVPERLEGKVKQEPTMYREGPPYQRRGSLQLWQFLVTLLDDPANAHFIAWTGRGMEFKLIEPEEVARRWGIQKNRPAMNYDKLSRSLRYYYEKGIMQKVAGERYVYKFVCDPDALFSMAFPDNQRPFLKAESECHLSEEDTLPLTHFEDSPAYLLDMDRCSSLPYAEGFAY
Sequence of CRX (O43186 whole entry): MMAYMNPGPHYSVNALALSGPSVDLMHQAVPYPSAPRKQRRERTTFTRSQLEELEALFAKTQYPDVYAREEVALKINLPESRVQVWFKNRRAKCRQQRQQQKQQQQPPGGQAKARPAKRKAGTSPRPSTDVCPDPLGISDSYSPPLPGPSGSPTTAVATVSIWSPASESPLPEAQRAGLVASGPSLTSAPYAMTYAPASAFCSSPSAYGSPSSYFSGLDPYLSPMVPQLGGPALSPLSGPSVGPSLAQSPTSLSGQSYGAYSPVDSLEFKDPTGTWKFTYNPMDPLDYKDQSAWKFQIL

Regarding CGAAGC, the binding signal is 1.23 fold enrichment (6-mer frequency, TF over GST control) in assay [1]; 1.31 fold enrichment (6-mer frequency, TF over GST control) in assay [2]; 1.64 fold enrichment (6-mer frequency, TF over GST control) in assay [3]; 1.46 fold enrichment (6-mer frequency, TF over GST control) in assay [4]; 1.44 fold enrichment (6-mer frequency, TF over GST control) in assay [5]; 1.48 fold enrichment (6-mer frequency, TF over GST control) in [6]. Also, the binding signal in assay [7] is 1.3 fold enrichment (6-mer frequency, TF over GST control); in assay [8], 1.23 fold enrichment (6-mer frequency, TF over GST control); in assay [9] it was 1.19 fold enrichment (6-mer frequency, TF over GST control); in assay [10], 1.29 fold enrichment (6-mer frequency, TF over GST control).
As to ATACTC, the binding signal in assay [1] was 1.27 fold enrichment (6-mer frequency, TF over GST control); in [2], 1.22 fold enrichment (6-mer frequency, TF over GST control); in [3], 1.41 fold enrichment (6-mer frequency, TF over GST control); in [4], 1.42 fold enrichment (6-mer frequency, TF over GST control); in [5] it was 1.25 fold enrichment (6-mer frequency, TF over GST control); in assay [6], 1.23 fold enrichment (6-mer frequency, TF over GST control). Moreover, the binding signal was 1.3 fold enrichment (6-mer frequency, TF over GST control) in assay [7]; 1.23 fold enrichment (6-mer frequency, TF over GST control) in assay [8]; 1.37 fold enrichment (6-mer frequency, TF over GST control) in [9]; 1.28 fold enrichment (6-mer frequency, TF over GST control) in assay [10].
For the sequence TCTACA, the binding signal in assay [1] is 1.2 fold enrichment (6-mer frequency, TF over GST control); in assay [2] it was 1.18 fold enrichment (6-mer frequency, TF over GST control); in assay [3] it was 1.39 fold enrichment (6-mer frequency, TF over GST control); in assay [4] it was 1.44 fold enrichment (6-mer frequency, TF over GST control); in [5] it was 1.15 fold enrichment (6-mer frequency, TF over GST control); in assay [6], 1.17 fold enrichment (6-mer frequency, TF over GST control). Moreover, the binding signal in assay [7] is 1.18 fold enrichment (6-mer frequency, TF over GST control); in [8], 1.22 fold enrichment (6-mer frequency, TF over GST control); in assay [9] it was 1.17 fold enrichment (6-mer frequency, TF over GST control); in [10], 1.16 fold enrichment (6-mer frequency, TF over GST control).
Regarding TTATAA, the binding signal in assay [1] is 1.16 fold enrichment (6-mer frequency, TF over GST control); in assay [2], 1.13 fold enrichment (6-mer frequency, TF over GST control); in assay [3] it was 1.79 fold enrichment (6-mer frequency, TF over GST control); in [4], 1.2 fold enrichment (6-mer frequency, TF over GST control); in [5], 1.11 fold enrichment (6-mer frequency, TF over GST control); in assay [6] it was 1.14 fold enrichment (6-mer frequency, TF over GST control). For the same sequence, the binding signal in assay [7] is 1.12 fold enrichment (6-mer frequency, TF over GST control); in [8], 1.32 fold enrichment (6-mer frequency, TF over GST control); in assay [9], 2.9 fold enrichment (6-mer frequency, TF over GST control); in assay [10] it was 1.13 fold enrichment (6-mer frequency, TF over GST control).
As for AGCATT, the binding signal in assay [1] is 1.11 fold enrichment (6-mer frequency, TF over GST control); in assay [2], 1.03 fold enrichment (6-mer frequency, TF over GST control); in assay [3], 1.2 fold enrichment (6-mer frequency, TF over GST control); in [4], 1.03 fold enrichment (6-mer frequency, TF over GST control); in assay [5] it was 1.11 fold enrichment (6-mer frequency, TF over GST control); in [6], 1.08 fold enrichment (6-mer frequency, TF over GST control). Also, the binding signal in assay [7] is 1.06 fold enrichment (6-mer frequency, TF over GST control); in assay [8], 1.22 fold enrichment (6-mer frequency, TF over GST control); in [9], 1.32 fold enrichment (6-mer frequency, TF over GST control); in [10], 1.13 fold enrichment (6-mer frequency, TF over GST control).
Consider AATTTG, for which the binding signal was 1.39 fold enrichment (6-mer frequency, TF over GST control) in [1]; 1.25 fold enrichment (6-mer frequency, TF over GST control) in assay [2]; 1.26 fold enrichment (6-mer frequency, TF over GST control) in [3]; 1.41 fold enrichment (6-mer frequency, TF over GST control) in [4]; 1.26 fold enrichment (6-mer frequency, TF over GST control) in assay [5]; 1.34 fold enrichment (6-mer frequency, TF over GST control) in assay [6]. The binding signal in assay [7] was 1.16 fold enrichment (6-mer frequency, TF over GST control); in assay [8] it was 1.32 fold enrichment (6-mer frequency, TF over GST control); in [9] it was 1.33 fold enrichment (6-mer frequency, TF over GST control); in assay [10] it was 1.28 fold enrichment (6-mer frequency, TF over GST control).
As for TGATGA, the binding signal in assay [1] was 1.25 fold enrichment (6-mer frequency, TF over GST control); in [2], 1.32 fold enrichment (6-mer frequency, TF over GST control); in assay [3] it was 1.16 fold enrichment (6-mer frequency, TF over GST control); in assay [4], 1.14 fold enrichment (6-mer frequency, TF over GST control); in [5] it was 1.44 fold enrichment (6-mer frequency, TF over GST control); in assay [6], 1.46 fold enrichment (6-mer frequency, TF over GST control). The binding signal is 1.33 fold enrichment (6-mer frequency, TF over GST control) in [7]; 1.4 fold enrichment (6-mer frequency, TF over GST control) in assay [8]; 1.24 fold enrichment (6-mer frequency, TF over GST control) in assay [9]; 1.27 fold enrichment (6-mer frequency, TF over GST control) in assay [10].
